A selection: hits, their analogues and other compounds. The true share with any hit is near 6.7%.
Pf Dd2 growth = P. falciparum Dd2 growth inhibitors, primary screen, SYBR Green fluorescence, single dose replicates | 72 h; active compounds read low | activity change, % at 10 µM | 94,000 compounds, 2.3% hits | AID 1159554, 2015; in the data active means activity change below about -80%; inconclusive means no clear call, values can overlap the other calls
C diff growth = C. difficile growth inhibitors, primary screen, HTS; Clostridium difficile clinical isolate growth, OD600, 24 h; active compounds read low; growth activity, negative = inhibition, % at 16 µg/mL (by protocol); 86,000 compounds, 0.25% hits;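 active means mean growth activity at or below -80% and every replicate also at or below -80%; inconclusive means mean at or below -80% but some replicate above -80%; inactive means mean growth activity above -80%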
T cruzi growth = T. cruzi intracellular proliferation inhibitors, primary screen, cell-based, beta-gal Tulahuen parasites, NIH3T3 host, luminescence; AID 624255, 2012; 77,000 compounds, 5.9% hits; T. cruzi beta-gal in NIH3T3, GalScreen luminescence, 90 h; inhibition, % at 8.34 µM;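 active means mean inhibition above about 93%, with at least 55% of replicates each passing it, limit read from the data, passing the limit was not always enough; inconclusive means only one of those two conditions holds; inactive means neither condition holds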
Of the large screens only hits and unclear results are named; the others gave an inactive call.

CCOC(=O)C1=CC[C@@H](c2ccccc2)[C@@H]1C(=O)c1ccc(OC)cc1	none (no result: Pf Dd2 growth, T cruzi growth)
COc1ccc(-c2ccc3c(c2)[C@H]2[C@H](CCN2C(=O)C2CCCC2)[C@H](CO)N3C)cc1	Pf Dd2 growth -84.9 (no result: T cruzi growth)
Cc1noc(C)c1S(=O)(=O)Nc1ccc2c(c1)C(=O)N([C@@H](C)CO)C[C@H](C)[C@@H](CN(C)S(=O)(=O)c1ccc(Cl)cc1)OCCCC[C@@H](C)O2	Pf Dd2 growth -84
N#C[C@@H]1[C@H](c2ccccc2C2=CCCC2)[C@H](CO)N1C(=O)NC1CCCCC1	none (no result: T cruzi growth)
COCC#Cc1ccc2c(c1)O[C@@H](CN(C)Cc1ccc3c(c1)OCO3)[C@@H](C)CN([C@H](C)CO)S2(=O)=O	none (no result: T cruzi growth)
Cc1noc(C)c1NC(=O)Nc1ccc2c(c1)C(=O)N([C@@H](C)CO)C[C@H](C)[C@@H](CN(C)Cc1ccc(Cl)c(Cl)c1)OCCCC[C@@H](C)O2	Pf Dd2 growth -85
C[C@@H]1CN([C@@H](C)CO)C(=O)Cc2cc(NC(=O)Nc3ccccc3)ccc2O[C@@H]1CN(C)Cc1ccncc1	none (no result: C diff growth)
CCS(=O)(=O)N1CC2(CN(Cc3ccc4c(c3)OCO4)[C@@H](CO)c3[nH]c4cc(OC)ccc4c32)C1	none (no result: T cruzi growth)
C[C@@H]1CN([C@@H](C)CO)C(=O)c2cc(C3=CCCCC3)cnc2O[C@H]1CN(C)Cc1ccccc1F	none
C[C@@H]1CN([C@H](C)CO)C(=O)c2cc(NS(=O)(=O)c3ccc(F)cc3)ccc2O[C@@H](C)CCCCO[C@H]1CN(C)S(=O)(=O)c1ccc(F)cc1	none (no result: T cruzi growth)
C[C@@H]1CN([C@@H](C)CO)C(=O)c2cccc(NC(=O)c3nc4ccccc4s3)c2O[C@H]1CN(C)Cc1ccc(C(=O)Nc2ccccc2N)cc1	Pf Dd2 growth -91, T cruzi growth 104 (no result: C diff growth)
C[C@H](CO)N1C[C@H](C)[C@@H](CN(C)Cc2ccc(Oc3ccccc3)cc2)Oc2ccc(NC(=O)Nc3ccc(F)cc3)cc2CC1=O	Pf Dd2 growth -82
C/C=C/c1ccc([C@H]2[C@@H](C#N)N(S(=O)(=O)c3cccc(F)c3)[C@H]2CO)cc1	none
COc1ccc2c3c(n(C)c2c1)[C@@H](CO)N(C(=O)Nc1cccc(F)c1)CC31CN(Cc2nccs2)C1	Pf Dd2 growth -85 (no result: T cruzi growth)
Cc1ccccc1S(=O)(=O)N(C)C[C@@H]1OCc2ccccc2-c2c(n(C)c3ccccc23)C(=O)N([C@@H](C)CO)C[C@@H]1C	Pf Dd2 growth -88.9 (no result: C diff growth)
C[C@@H]1CCCCO[C@H](CN(C)C(=O)Nc2ccccc2)[C@H](C)CN([C@@H](C)CO)C(=O)c2cc(NC(=O)Nc3ccccc3)ccc2O1	none
C[C@@H]1CN([C@H](C)CO)C(=O)c2ccccc2-c2ccccc2CO[C@@H]1CN(C)Cc1ccc(O)cc1	none (no result: C diff growth)
C[C@@H]1CN([C@@H](C)CO)C(=O)Cc2cc(NS(=O)(=O)c3ccc(Cl)cc3)ccc2O[C@H]1CN(C)Cc1ccc(C(=O)Nc2ccccc2N)cc1	none
CN1c2ccc(C#Cc3cccnc3)cc2[C@H]2[C@H](CCN2C(=O)C2CCCC2)[C@H]1CO	Pf Dd2 growth -88.8 (no result: T cruzi growth)
COc1ccc(S(=O)(=O)N2CCC3(CC2)CN(C(=O)CN(C)C)[C@@H](CO)c2c3c3ccc(OC)cc3n2C)cc1	Pf Dd2 growth -88.3 (no result: T cruzi growth)
N#Cc1cccc(-c2ccc3c(c2)[C@@H]2[C@@H](CCN2Cc2ccncc2)[C@@H](CO)N3)c1	none
CCS(=O)(=O)N1CCC2(CC1)CN(S(=O)(=O)c1cccc(OC)c1)[C@@H](CO)c1[nH]c3cc(OC)ccc3c12	Pf Dd2 growth inconclusive (no result: T cruzi growth)
CC=Cc1ccc2n(c1=O)C[C@H]1[C@H](CO)[C@@H](C(=O)NCc3ccccc3F)N(S(C)(=O)=O)[C@@H]21 (mixture of isomers)	none
O=C(Nc1cccc(F)c1)N1CCCCN2[C@@H](CO)[C@@H](c3ccc(C#Cc4ccccc4)cc3)[C@@H]2C1	none
C[C@@H]1CN([C@H](C)CO)C(=O)c2cc(NC(=O)c3ccccc3)ccc2O[C@@H](C)CCCCO[C@@H]1CN(C)C(=O)CCC(F)(F)F	none
Cc1ccc(S(=O)(=O)Nc2ccc3c(c2)C(=O)N([C@H](C)CO)C[C@@H](C)[C@H](CN(C)S(=O)(=O)c2ccc(Cl)cc2)OCCCC[C@@H](C)O3)cc1	Pf Dd2 growth -81
CCC(=O)Nc1ccc2c(c1)OC[C@@H](C)N(C(=O)c1ccc(F)cc1)C[C@H](C)[C@@H](OC)CN(C)C2=O	none (no result: C diff growth)
C[C@@H]1CN([C@@H](C)CO)C(=O)c2cc(NS(C)(=O)=O)ccc2O[C@@H](C)CCCCO[C@@H]1CN(C)Cc1ccccc1	Pf Dd2 growth -95
O=C(N[C@@H]1CC[C@H](CC(=O)N2CCOCC2)O[C@@H]1CO)c1ccccn1	none
COCC(=O)N1CC2(CN(Cc3ccc(OC)cc3)C2)c2c([nH]c3cc(OC)ccc23)[C@H]1CO	none (no result: T cruzi growth)
COc1ccc(-c2cnc3c(c2)C(=O)N([C@H](C)CO)C[C@@H](C)[C@@H](CN(C)C(=O)CN(C)C)O3)cc1	none
COc1ccc(NC(=O)N2CCC3(CC2)CN(C(=O)C2CCC2)[C@H](CO)c2c3c3ccc(OC)cc3n2C)cc1	Pf Dd2 growth -90 (no result: T cruzi growth)
C[C@@H]1CCCCO[C@@H](CN(C)S(=O)(=O)c2ccc(F)cc2)[C@@H](C)CN([C@@H](C)CO)C(=O)c2cc(NS(=O)(=O)c3ccccc3)ccc2O1	none
Cc1ccc(S(=O)(=O)Nc2ccc3c(c2)C(=O)N([C@@H](C)CO)C[C@H](C)[C@@H](CN(C)C(=O)Nc2ccc4c(c2)OCO4)OCCCC[C@@H](C)O3)cc1	Pf Dd2 growth -85 (no result: T cruzi growth)
CN(C)CC(=O)N[C@H]1CC[C@@H](CCn2cc(CN(C)C)nn2)O[C@@H]1CO	none
C[C@H]1CN([C@@H](C)CO)S(=O)(=O)c2ccc(/C=C/c3ccccc3)cc2O[C@H]1CN(C)Cc1cccnc1	Pf Dd2 growth -82 (no result: T cruzi growth)
CCNC(=O)C[C@H]1CC[C@@H]2[C@H](COC[C@@H](O)CN2C(=O)Nc2cccc(OC)c2)O1	none (no result: T cruzi growth)
Cc1noc(C)c1NC(=O)Nc1ccc2c(c1)CC(=O)N([C@H](C)CO)C[C@@H](C)[C@H](CN(C)C(=O)Nc1ccc3c(c1)OCO3)O2	none
C[C@H]1CN([C@@H](C)CO)C(=O)c2cccc(NC(=O)CCCCCC(=O)Nc3ccccc3N)c2O[C@@H]1CN(C)CC1CC1	none (no result: T cruzi growth)

Bioassay records as filed in PubChem.
